Test: small-molecule microarray binders of probe aCHRDL2, primary screen, biochemical, biotinylated probe, 635/667 nm fluorescence (AID 1100)
Conditions: higher = more signal

In order of falling composite z-score:
1. COC1OC[C@]2(C)[C@H]3C4=C(CN2C(=O)OC(C)(C)C)[C@H](C)C(CO)C(CO)C4CC[C@@H]13 (some centres not stated)  1.52
2. O=C1NC(=O)C2C1C=CC(C(O)CCc1ccccc1)N2Nc1ccc(Cl)cc1Cl (configuration not stated)  1.29
3. O=C(N1CCCCC1)[C@@]1(CCS(=O)(=O)c2ccccc2)COC(c2ccc(OCCCO)cc2)=N1  1.21
4. COC(=O)[C@@]1(Cc2ccc(OC)cc2)[C@H]2c3cc(C(=O)N4CCCC4)n(Cc4cccc5ccccc45)c3C[C@H]2CN1C(=O)c1ccccc1  1.08
5. COc1cc2c(cc1O)C(C)N(Cc1ccc([N+](=O)[O-])o1)CC2 (configuration not stated)  0.879
6. CN1C(=O)C2C=CC(C(O)COCc3ccccc3)N(N(c3ccccc3)c3ccccc3)C2C1=O (configuration not stated)  0.815
7. O=C1O[C@H](c2ccccc2)[C@H](c2ccccc2)N2[C@H]1[C@@H](C(=O)N1CCN(c3ncccn3)CC1)[C@]1(C(=O)Nc3ccc(C#CC4(O)CCCCCC4)cc31)[C@H]2c1ccc(OCCO)cc1  0.731
8. O=C1C2C=CC(C(O)c3ccc(Br)cc3)N(Nc3ccccc3F)C2C(=O)N1c1ccccc1 (configuration not stated)  0.703
9. COCCOC(=O)N1C(=O)[C@@]2(c3cc(C#CC4=CCCCC4)ccc31)[C@H](c1ccc(OCCO)cc1)N1[C@H](c3ccccc3)[C@H](c3ccccc3)OC(=O)[C@H]1[C@@H]2C(=O)NC[C@H](O)c1ccccc1  0.696
10. O=C1O[C@H](c2ccccc2)[C@H](c2ccccc2)N2[C@H]1[C@@H](C(=O)Nc1nc3ccccc3s1)[C@]1(C(=O)Nc3ccc(C#CCCO)cc31)[C@H]2c1ccc(O)cc1  0.673
11. OCCCC1=CC(c2ccc(CN3CCCC3)cc2)N(Cc2sc3ccccc3c2Cl)CC1 (configuration not stated)  0.504
12. C=C(COC)C(=O)CC[C@@H](OC(=O)c1cccnc1)c1ccc(OCCO)cc1  0.423
13. NC(N)=NCCCn1cc(CNC(=O)[C@@H](N)Cc2ccccc2)nn1  0.34
14. C=CCC(OC(C)=O)[C@@H]1[C@@H](N(Cc2cc3ccccc3o2)C(=O)c2ccc(-c3ccccc3)cc2)c2cc(OCCCO)ccc2N1C(=O)c1ccc2ccccc2c1 (some centres not stated)  0.285
15. C=CCC(OC(C)=O)[C@@H]1[C@@H](N(Cc2cc3ccccc3o2)C(=O)Cc2ccc(F)cc2)c2cc(OCCCO)ccc2N1C(=O)c1ccc2ccccc2c1 (some centres not stated)  0.165
16. COC(=O)c1nc2oc1CC[C@@H](CO)NC(=O)N(C)Cc1cnnn1C[C@H](Cc1ccccc1)NC2=O  0.106
17. COCCOC(=O)N1C(=O)[C@@]2(c3cc(C#CCC(C(=O)OC)C(=O)OC)ccc31)[C@H](C(=O)N1CCc3cc(OC)c(OC)cc3C1)[C@H]1C(=O)O[C@H](c3ccccc3)[C@H](c3ccccc3)N1[C@@H]2c1ccc(OCCO)cc1  0.0313
18. C=CCOC(=O)[C@H]1[C@@H]2C(=O)O[C@@H](c3ccccc3)[C@@H](c3ccccc3)N2[C@@H](c2ccc(OCCOC(=O)[C@@H]3C[C@@H]4C(=O)N[C@@H](CCCCN(C)C)C(=O)N4[C@@H]3c3ccc(O)cc3)cc2)[C@]12C(=O)Nc1ccccc12  0.0016
19. NC(=O)N1C(=O)C2C(C1=O)C1C=C(CCCO)C2C(c2cccs2)N1Cc1cccc(OC(F)(F)F)c1 (configuration not stated)  -0.123
20. COc1cc(CO)cc(I)c1O[C@H]1C=C(C(=O)NCCO)C[C@@H](NCc2ccc(F)cc2)[C@@H]1O  -0.162
21. COc1ccc([Si](C)(C)[C@@H]2[C@@H](CC(=O)N3Cc4ccccc4C[C@H]3CO)O[C@]3(C(=O)N(C)c4ccccc43)[C@H]2C)cc1  -0.174
22. CCOC(=O)C1=C[C@@H](c2ccccc2)N(S(=O)(=O)c2ccc(C)cc2)[C@H]1c1ccccc1Cl  -0.229
23. CCOC(=O)C[C@H]1[C@H](OC(=O)Cc2ccc3c(c2)OCO3)[C@@H](NC(=O)Cc2ccc(OC)cc2)c2cc(OCCCO)ccc2N1C(=O)c1ccc2ccccc2n1  -0.265
24. CCOC(=O)C[C@H]1[C@H](OC(=O)c2cc3ccccc3oc2=O)[C@@H](NC(=O)Cc2ccc(OC)cc2)c2cc(OCCCO)ccc2N1C(=O)c1ccc2ccccc2n1  -0.335
25. COC(=O)c1c2oc(c1C(=O)OC)C(=O)N(Cc1ccccc1)Cc1cn(nn1)C[C@H](Cc1ccccc1)NC(=O)N[C@H](CO)CC2  -0.342
26. C[N+](C)(C)CCCCCCNC(=O)[C@H]1C[C@H]2C(=O)NCC(=O)N2[C@H]1c1ccc(O)cc1  -0.592
27. CC(CO)N1C(=O)[C@@H]2[C@H]3C(=O)OCC=C[C@H]3OC23C=CCN(CCN2CCOCC2)C(=O)[C@@H]13 (some centres not stated)  -0.646

From PubChem BioAssay
